High-throughput results as filed in PubChem.
TRHR enhancer = qHTS for Small Molecule Agonists and Allosteric Enhancers of Human TRH Receptor: Primary Screen for Enhancers; Thyrotropin-releasing hormone receptor (Homo sapiens), P34981; TRHR cells, fluo-8 calcium fluorescence, EC20 TRH enhancement; enhancement, % at 2 µM; hit rate 0.66% among 360,000; AID 493056, 2011; in the data active means enhancement above about 30%; further: 0% is about no effect
Target sequence (P34981 whole entry, looked up): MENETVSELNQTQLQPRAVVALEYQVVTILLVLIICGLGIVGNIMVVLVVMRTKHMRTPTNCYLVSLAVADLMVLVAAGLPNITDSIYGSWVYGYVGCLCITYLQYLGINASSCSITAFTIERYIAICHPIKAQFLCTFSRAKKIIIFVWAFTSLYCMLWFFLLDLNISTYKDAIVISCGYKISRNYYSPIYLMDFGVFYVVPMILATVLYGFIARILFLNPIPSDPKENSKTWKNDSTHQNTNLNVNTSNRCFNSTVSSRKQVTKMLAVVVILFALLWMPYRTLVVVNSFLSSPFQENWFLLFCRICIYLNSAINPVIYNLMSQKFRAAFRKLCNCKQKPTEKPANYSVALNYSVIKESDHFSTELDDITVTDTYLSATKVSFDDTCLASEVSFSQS
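TRHR-expressing cells loaded with fluo-8 calcium dye were read kinetically (ex 480/em 530) during compound addition, then stimulated with an EC20 of TRH (10 nM final). Enhancement of the Gq-mediated intracellular calcium response was scored.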
D1 antag = Antagonist of Human D 1 Dopamine Receptor: qHTS; D(1A) dopamine receptor (Homo sapiens), P21728; HEK293 TREx D1 cells, calcium flux, dopamine EC80; hits give low values; activity change, negative = inhibition, % at 10 µM; hit rate 3.2% among 360,000; AID 504652, 2011; in the data active means activity change below about -30%; further: on the % scale 0 is the no-effect control and ±100 the full control effect
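Compound effects on dopamine-evoked calcium signalling were measured in tetracycline-induced HEK293 Trex D1 cells. Dopamine at EC80 followed a 180 s compound pre-read, and fluorescence was tracked kinetically for 180 s more.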
TRHR ag = qHTS for Small Molecule Agonists and Allosteric Enhancers of Human TRH Receptor: Primary Screen for Agonists. Thyrotropin-releasing hormone receptor (Homo sapiens), P34981. hit rate 0.18% among 360,000. activation, % at 2 µM. TRHR cells, calcium flux fluo-8, FDSS agonist mode; further: 0% is about no effect
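Agonist-mode FDSS calcium read (Ex 480/Em 530, 1 s cycles) in 1536-well TRHR cells with fluo-8 dye, after 10-cycle baseline and 23 nL compound addition; TRH at EC20 (10 nM final) added afterwards for the enhancer phase.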
D1 potentiator = Potentiators of Human D1 Dopamine Receptor: qHTS; hit rate 0.036% among 360,000; HEK293 TREx D1 cells, calcium flux, dopamine EC20 potentiation; potentiation, % at 10 µM; AID 504651, 2011; in the data active means potentiation above about 30%; further: 0% is about no effect
D1 agonist = Allosteric Agonists of the Human D1 Dopamine Receptor: qHTS | HEK293 T-REx D1 cells, calcium flux, agonist mode | hit rate 1% among 360,000 | activation, % at 2 µM | D(1A) dopamine receptor (Homo sapiens), P21728; further: 0% is about no effect
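Tetracycline-induced HEK293 TREx D1 cells, force-coupled to calcium signalling, were dye-loaded with a no-wash calcium kit. Compound was pin-added after a 10 s baseline. Fluorescence was read kinetically at 1 cycle/s for 180 s, with calcium rises flagged as agonism.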
Numbers without * were called inactive; x = no result given. Hits are enriched below; roughly 4.6% of the tested compounds scored in any of these assays. Unless noted, no stated cut-off is given here; in the data, active means activation above about 30%; inactive means the rest.

SMILES	TRHR enhancer	D1 antag	TRHR ag	D1 potentiator	D1 agonist
COc1ccc(CCC(=O)NNC(=O)Cn2nc(C)cc2C)cc1	15	-58*	1	-11	4
COc1ccc(/C=C/c2cc(C(=O)O)c3ccccc3n2)cc1	2	-33*	0	-4	0
CC(C)C(c1nnnn1C1CCCCC1)N1CCc2ccccc21 (stereo unspecified)	0	6	-1	2	0
Cc1cccc(C)c1NC(=O)N1CC=CCC1	-5	0	0	4	2
COc1cccc(NC(=O)c2ccccc2-c2nc(-c3ccccc3)no2)c1	1	-16	0	-8	3
CCN(CC)CCCCN1c2ccccc2Sc2ccccc21	-8	-12	2	-4	35*
CCC1=C(OC(=O)N(CC)CC)N2C(=O)OC(=NCC(=O)OC)[C@]2(C)[C@H]2C1=CC[C@H]1C(=O)N(CC)C(=O)[C@H]12	-4	40	0	1	3
CCCC12CN3CC(CCC)(CN(C1)C3c1c(C)[nH]c(=O)[nH]c1=O)C2=O (stereo unspecified)	-1	-9	2	-3	0
Cc1ccc(-n2c3c(c(=O)[nH]c2=O)C(NC(=O)C(C)(C)C)(C(F)(F)F)C(=O)N3)cc1 (stereo unspecified)	-1	-74*	0	-5	-1
O=C(Nc1ccc(Cl)c(Cl)c1)c1ccc(Cn2cc(Cl)cn2)cc1	3	-7	0	-6	34*
CCC(=O)N1CCCC(C(=O)c2ccc(-c3ccccc3)cc2)C1 (stereo unspecified)	0	-30*	0	-6	5
COc1ccc(C(=O)c2sc3nc(-c4ccc(OC)cc4)ccc3c2N)cc1	3	-8	13	-6	61*
Cc1cc2ccccc2n1CCNC(=O)c1ccccc1	4	-2	-1	-12	43*
C=CCn1c(=O)c2ccc(C(=O)NCc3ccccc3)cc2n(Cc2ccc(C)cc2)c1=O	3	-30*	-2	-4	-2
N#C/C(=C(/O)CN1C(=O)c2ccccc2C1=O)c1nc2ccccc2[nH]1	-1	-22	-1	-1	3
COc1cccc(-c2nc3c(c(SCc4ccccc4Cl)n2)Cc2c(CO)cnc(C)c2O3)c1	2	9	0	-6	0
COc1ccc(C(=O)N[C@H](C(=O)NCc2ccco2)C(C)C)cc1	-4	8	0	0	2
CCc1c(C(=O)NCc2ccccc2Cl)[nH]c(C)c1C(C)=O	-1	-17	0	-15	9
COc1cccc(NC(=O)CN(C)C(=O)/C=C/c2ccc3ccccc3n2)c1	-4	-46*	0	3	-1
CC(C)(C)c1cn(-c2ccccc2)c(=S)[nH]1	2	-3	0	3	1
COc1cccc(C(=O)NC(C)CCc2ccccc2)c1 (stereo unspecified)	33*	-1	-1	-2	0
COc1ccccc1OS(=O)(=O)c1ccc(NC(C)=O)cc1	4	-12	0	1	6
CCOC(=O)N1CCC(NC(=O)c2cc(COc3ccccc3SC)on2)CC1	3	-33*	-1	-3	16
CCOC(=O)c1cccc(NC(=O)c2cc3c(=O)n(C)c4ccccc4c3n2C)c1	0	1	0	2	0
N#Cc1c2ccc(O)cc2n2ccccc12	-14	-3	25	-5	58*
SMILES	TRHR enhancer	D1 antag	TRHR ag	D1 potentiator	D1 agonist
COc1ccc(CNC(=O)c2ccc3c(c2)N(Cc2ccccc2C)C(=O)c2ccccc2S3=O)cc1 (stereo unspecified)	5	-8	0	0	3
COc1cccc(COC(=O)C2CCN(C(=O)c3ccc(F)cc3)CC2)c1OC	-6	-45*	0	-11	19
CCc1cccc(CC)c1NC(=O)c1c(C)oc2ccc(O)c(CN3CCN(C)CC3)c12	3	-4	-1	0	-1
COc1cccc(NC(=O)Nc2cc(C(=O)O)ccc2C)c1	-5	-43*	-3	-6	3
CCc1cccc(NC(=O)CN2c3ccccc3S(=O)(=O)c3ccccc32)c1	6	-6	1	-4	4
Fc1ccc(Nc2ccc(-c3ccc(F)cc3)nn2)cc1	10	-45*	1	-8	2
